Reference: publication PMC5540273 (PLoS ONE, 2017)

test system: PRKD3; conditions: concentration: 1 μM, replicates: in singlicate; n = 1
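Note: KINOMEscan kinase panel screen.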

Row | SMILES | %Inh
1 | Cc1occc1-c1ncc(OC[C@@H](N)Cc2c[nH]c3ccccc23)cc1-c1ccc2[nH]nc(C)c2c1.O=C(O)C(F)(F)F [GSK682037] | 95.6%
2 | C[C@@H]1CC[C@@H](C(=O)Nc2ccccc2)CN1c1cc(-c2ccc3c(N)n[nH]c3c2)nc(N)n1 [GSK2286062] | 0%
3 | CCn1c(-c2nonc2N)nc2c(C#CC(C)(C)O)ncc(OCCCCN)c21.O=C(O)C(F)(F)F.O=C(O)C(F)(F)F [GSK507274] | 0%
4 | O=c1[nH]cc(-c2ccc(N3CCOCC3)cc2)c2sc(-c3cn[nH]c3)cc12 [GSK2276055] | 4%
5 | COc1cccc(C2=C(Nc3ccc(Cl)c(C(=O)O)c3)C(=O)NC2=O)c1 [SB-390769] | 0%

test system: PRKG1; conditions: concentration: 1 μM, replicates: in singlicate; n = 1

Row | SMILES | %Inh
6 | COC(=O)Nc1nc2cc(Oc3ccc(NC(=O)Nc4cc(C(F)(F)F)ccc4F)cn3)ccc2[nH]1.Cl.Cl [GW681170] | 9%
7 | Fc1ccc(-c2ncn(C3CCNCC3)c2-c2ccnc(Oc3ccc(-c4ccccc4)cc3)n2)cc1 [SB-245391] | 6%
8 | Cc1ccc(C)c(NC(=O)NC2CCN(c3ccnc(Nc4ccc(F)cc4)n3)C2)c1 (centres unmarked) [GSK1379720] | 0%
9 | CSc1cccc2c(-c3ccncn3)c(-c3ccc(F)cc3)nn12 [GW514786] | 17%
10 | Oc1cc(Nc2ccnc3cc(I)ccc23)ccc1F [GW552771] | 0%
11 | Cc1ccc(S(=O)(=O)Nc2ccc(Nc3nccc(Nc4cccc5[nH]ncc45)n3)cc2)cc1 [GSK581271] | 0%
12 | COc1cccc(-c2ccc3c(NC(=O)C4CC4)n[nH]c3n2)c1 [SB-710903] | 0%
13 | O=C(Nc1cccc(-c2nn3ccccc3c2-c2ccnc(Nc3cccc(C(F)(F)F)c3)n2)c1)c1c(F)cccc1F [GSK292658] | 3%
14 | Cl.Cl.NCC(NCc1ccc(-c2ccnc3[nH]ccc23)s1)c1ccccc1 (centres unmarked) [GSK1321565] | 97.1%
15 | CCn1c(-c2nonc2N)nc2c(C#CC(C)(C)O)nc(OC[C@H](N)c3ccccc3)cc21 [GSK943949] | 60%
16 | COCCOCCOc1cc2ncc3c4ccc(C#N)cc4[nH]c3c2cc1OC | 0%
17 | Clc1ccc(-c2nn3ncccc3c2-c2ccnc(Nc3ccc4c(c3)OCCO4)n2)cc1 [GW829116] | 0%
18 | COc1cccc(NC(=O)NC2CCN(c3ccnc(Nc4cc(OC)c(OC)c(OC)c4)n3)C2)c1 (centres unmarked) [GSK1379763] | 0%
19 | COc1cccc(C(=O)Nc2cccc(Oc3ccc4nc(NC(=O)C5CC5)cn4n3)c2)c1 | 0%
20 | CN(C)Cc1ccc(-c2ccc3c(Nc4ccc(Oc5ccccn5)cc4)ccnc3c2)o1 [GW567148] | 0%
21 | Nc1ncc(-c2cccnc2)c2scc(-c3ccc4c(c3)CCN4C(=O)Cc3ccccc3)c12 [GSK683281] | 12%
22 | COc1ccc(Nc2nccc(NCCNC(=O)c3cc4ccccc4s3)n2)cc1 [GSK1379896] | 0%
23 | O=C(Nc1n[nH]c2nc(-c3ccc(O)cc3)ccc12)C1CC1 [SB-710363] | 19%
24 | O=C(Nc1cccc(-c2nn3ccccc3c2-c2ccnc(Nc3cccc(F)c3)n2)c1)c1c(F)ccc(F)c1Cl [GSK357952] | 1%
25 | CN1CCN(Cc2cccc(-c3ccc4c(Nc5ccc(Oc6ccccc6)cc5)ccnc4c3)c2)CC1 [GW578342] | 0%
26 | COc1cc(Nc2nccc(N3CCC(NC(=O)Nc4cccc(C(C)=O)c4)C3)n2)cc(OC)c1OC (centres unmarked) [GSK1379753] | 0%
27 | c1ccc(Oc2ccc(Nc3ccnc4cc(-c5ccc(CNCCN6CCOCC6)o5)ccc34)cc2)nc1 [GW567145] | 1%
28 | CC(C)c1nc(-c2cccc(NS(=O)(=O)c3c(F)cccc3F)c2F)c(-c2ccnc(Nc3ccc(N4CCOCC4)nc3)n2)s1 [GSK2008607] | 0%
29 | C[C@@H](Oc1cc(-n2cnc3cc(-c4ccnc(NCCS(C)(=O)=O)c4)ccc32)sc1C(N)=O)c1ccccc1Cl [GSK907232] | 10%
30 | Cn1cc(-c2[nH]c3cc(NC(=O)[C@H](N)C4CCCCC4)cc4c3c2C=NNC4=O)cn1 | 56%
31 | CCS(=O)(=O)c1ccc(OC)c(Nc2nccc(-c3c(-c4cccc(NC(=O)c5c(F)cccc5F)c4)nn4ncccc34)n2)c1 [GSK326180] | 6%
32 | Cl.NC(=O)c1cccc(Nc2nccc(Nc3ccc(Oc4c(Cl)cccc4Cl)c(Cl)c3)n2)c1 [GW659009] | 0%
